From PubChem
The sample as a whole holds a higher share of hits than the screen did.
C diff growth – blocks growth of Clostridium difficile | Clostridium difficile clinical isolate growth, OD600, 24 h; stronger effect = lower value | growth activity, negative = inhibition, % at 16 µg/mL (by protocol) | 0.25% of 86,000 active | AID 1259249;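 active = mean growth activity at or below -80% and every replicate also at or below -80%; inconclusive = mean at or below -80% but some replicate above -80%; inactive = mean growth activity above -80%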;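 note: 0% = DMSO wells and -100% = levofloxacin 16 µg/mL wells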
T cruzi growth-1 – T. cruzi proliferation inhibition; T. cruzi beta-gal in NIH3T3, GalScreen luminescence, 90 h; inhibition, % at 8.34 µM; 5.9% of 77,000 active; AID 624255;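 active = mean inhibition above about 93%, with at least 55% of replicates each passing it, limit read from the data, passing the limit was not always enough; inconclusive = only one of those two conditions holds; inactive = neither condition holds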
T cruzi growth-2 – blocks T. cruzi growth in NIH3T3 host cells; shares compounds with T cruzi growth-1; T. cruzi beta-gal in NIH3T3, GalScreen luminescence, 90 h; inhibition, % at 8.35 µM; 72% of 5,600 active; AID 651739;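 active = mean replicate inhibition above about 95% and at least 55% of replicates individually reaching it, limit read from the data; inconclusive = only one of the two criteria is met; inactive = neither criterion is met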
T cruzi growth-3 – inhibitors of T. cruzi proliferation | shares compounds with T cruzi growth-1 | T. cruzi beta-gal in NIH3T3, GalScreen luminescence, 90 h | inhibition, % at 2.09 µM | 21% of 5,600 active | AID 651740;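 active = mean inhibition above about 95%, with at least 55% of replicates also reaching it, limit read from the data; inconclusive = meets just one of the two conditions; inactive = meets neither condition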;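 note: plate controls were neutral control median for no effect and positive control median for full effect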
3T3 cytotox – NIH/3T3 (mouse) viability loss | shares compounds with T cruzi growth-1 | NIH/3T3 viability, CellTiter-Glo ATP luminescence, 90 h | cytotoxicity (signal decrease), % at 8.35 µM | 14% of 5,600 active | AID 651742;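 active = mean signal decrease across replicates above about 35% based on untreated-well scatter, with enough replicates individually passing, limit read from the data; inconclusive = no rule stated though some were filed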;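 note: 0% = median of neutral control wells and 100% = median of positive control wells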
NIH3T3 tox 2 – cytotoxicity in mouse NIH/3T3 fibroblasts; inhibition, % at 24.9 µM; 56% of 5,600 active; NIH/3T3 viability, CellTiter-Glo ATP luminescence, 90 h; shares compounds with T cruzi growth-1; AID 651744;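 active = mean loss of cell viability signal at or above a set limit, and enough replicates individually reaching it; inconclusive = meets only the mean limit or only the replicate share; inactive = meets neither condition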;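 note: 0% = median of neutral control wells and 100% = median of positive control wells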
The depositor's hits bear a star; ? = inconclusive; / = not tested or not shown.

SMILES	C diff growth	T cruzi growth-1	T cruzi growth-2	T cruzi growth-3	3T3 cytotox	NIH3T3 tox 2
COc1cccc(-c2ccc3c(c2)[C@@H]2[C@@H](CCN2S(=O)(=O)c2ccccc2C)[C@@H](CO)N3)c1	7.5	62.3	/	/	/	/
CN1C(=O)c2cc(NC(=O)c3cccc(F)c3)ccc2OC[C@@H]2O[C@H](CC(=O)NC3CCC3)CC[C@@H]21	0.5	-4.5	/	/	/	/
C[C@H](NC(=O)C[C@H]1C[C@H]2c3cc(NC(=O)NC4CCCC4)ccc3O[C@H]2[C@H](CO)O1)c1ccccc1	/	9.1	/	/	/	/
C[C@@H]1CN([C@H](C)CO)C(=O)c2cc(C#CCN(C)C)cnc2O[C@@H]1CN(C)Cc1ccc(-c2ccccc2)cc1	11.6	62.6	/	/	/	/
CN(C)CC#Cc1ccc([C@H]2[C@@H](CO)N3CCCCN(CC4CC4)C[C@H]23)cc1	10.4	43.1	/	/	/	/
C[C@H](CO)N1C[C@H](C)[C@H](CN(C)Cc2ccc3cccnc3c2)OCc2cnnn2CCCC1=O	1.3	110.6*	-24.4	-94.0	-2.7	4.2
C[C@@H]1CCCCO[C@@H](CN(C)CC2CCCCC2)[C@H](C)CN([C@H](C)CO)C(=O)c2cc(NS(=O)(=O)c3ccc(Cl)cc3)ccc2O1	-13.5	92.7	/	/	/	/
C[C@H](CO)N1C[C@H](C)[C@H](CN(C)C(=O)Nc2ccc(F)cc2)Oc2c(NC(=O)Nc3cccc4ccccc34)cccc2C1=O	-5.7	?	109.3*	94.3	36.8*	94.8*
C[C@@H]1CCCCO[C@@H](CN(C)C(=O)Nc2ccc(C(F)(F)F)cc2)[C@H](C)CN([C@@H](C)CO)C(=O)c2cc(NC(=O)CCC(F)(F)F)ccc2O1	6.2	101.0*	106.4*	35.0	24.8	7.0
C[C@H](CO)N1C[C@H](C)[C@@H](CN(C)C(=O)Nc2ccc3c(c2)OCO3)Oc2c(NS(C)(=O)=O)cccc2C1=O	0.5	-7.0	/	/	/	/
CN(C)CC(=O)N1[C@H](CO)[C@H](c2ccccc2-c2ccccc2F)[C@@H]1C#N	-4.4	/	/	/	/	/
N#C[C@H]1[C@H](c2ccc(C#CC3(O)CCCC3)cc2)[C@H](CO)N1C(=O)C1CCC1	3.9	100.3*	106.8*	66.1	15.3	64.1*
O=C(C[C@H]1CC[C@@H]2[C@H](COC[C@H](O)CN2CCC(F)(F)F)O1)NCc1ccc(Oc2ccccc2)cc1	-4.2	-2.2	/	/	/	/
C[C@@H]1CN([C@H](C)CO)S(=O)(=O)c2ccc(C#CC3CC3)cc2O[C@@H]1CN(C)C(=O)c1cccc(F)c1	12.1	/	/	/	/	/
C[C@@H]1CCCCO[C@H](CN(C)Cc2ccc3c(c2)OCO3)[C@@H](C)CN([C@H](C)CO)C(=O)c2cc(NC(=O)Nc3ccc(F)cc3)ccc2O1	2.3	98.2*	111.8*	-2.0	-5.5	9.3
OC[C@@H]1[C@H](c2ccc(-c3ccccc3)cc2)[C@@H]2CN(CCC(F)(F)F)CCCCN12	30.2	104.2*	103.3*	65.9	57.7*	104.9*
O=C(C[C@H]1CC[C@@H]2[C@H](COC[C@@H](O)CN2C(=O)c2ccccc2F)O1)NCc1ccc(F)cc1	/	63.2	/	/	/	/
CCCNC(=O)N1[C@H](C#N)[C@H](c2ccc(-c3cccnc3)cc2)[C@H]1CO	-3.5	-7.7	/	/	/	/
COc1cccc(C#Cc2ccc([C@H]3[C@H](C#N)N(C(=O)C4CCC4)[C@H]3CO)cc2)c1	0.4	96.8*	95.5*	55.6	33.7	62.6*
C/C=C/c1ccc([C@@H]2[C@@H](CO)N(C(=O)C3CC3)C23CN(C(=O)NC(C)C)C3)cc1	-5.4	/	/	/	/	/
Cc1cccc(S(=O)(=O)N2CCCCN3[C@@H](CO)[C@@H](c4ccc(C#CC5CC5)cc4)[C@@H]3C2)c1	42.8	64.5	/	/	/	/
O=C(Nc1ccc(-c2ccccc2)cc1)[C@H]1[C@H](CO)[C@H]2Cn3c(cccc3=O)[C@H]2N1CC1CCOCC1	-9.3	62.7	/	/	/	/
C[C@@H]1CN([C@H](C)CO)C(=O)c2cc(NC(=O)Nc3cccc4ccccc34)ccc2O[C@@H](C)CCCCO[C@H]1CN(C)C(=O)Nc1ccc(C(F)(F)F)cc1	-9.2	88.7	/	/	/	/
CC(C)NC(=O)N(C)C[C@H]1OCCCC[C@H](C)Oc2ccc(NC(=O)Nc3ccccc3)cc2C(=O)N([C@H](C)CO)C[C@@H]1C	0.9	33.9	/	/	/	/
C[C@@H]1CCCCO[C@H](CN(C)S(=O)(=O)c2ccc(F)cc2)[C@H](C)CN([C@H](C)CO)C(=O)c2cc(NC(=O)Nc3ccc(F)cc3)ccc2O1	-1.9	100.5*	96.1*	109.6*	13.4	39.6*
SMILES	C diff growth	T cruzi growth-1	T cruzi growth-2	T cruzi growth-3	3T3 cytotox	NIH3T3 tox 2
C[C@@H]1CN([C@H](C)CO)S(=O)(=O)c2ccc(C#Cc3cccc(F)c3)cc2O[C@@H]1CN(C)S(=O)(=O)c1ccccc1F	6.8	103.9*	102.3*	112.6*	24.8	40.0*
Cc1ccc(S(=O)(=O)N(C)C[C@H]2Oc3ccc(NS(=O)(=O)c4c(C)noc4C)cc3CC(=O)N([C@H](C)CO)C[C@H]2C)cc1	13.7	53.7	/	/	/	/
C[C@@H]1CN([C@H](C)CO)C(=O)c2cc(NC(=O)C3CC3)ccc2O[C@H]1CN(C)S(=O)(=O)c1ccc(F)cc1	-1.2	47.7	/	/	/	/
C[C@H](CO)N1C[C@H](C)[C@H](CN(C)Cc2ccc(C(=O)Nc3ccccc3N)cc2)Oc2c(NC(=O)C3CCOCC3)cccc2C1=O	-2.0	86.0	/	/	/	/
O=S(=O)(c1ccccc1F)N1CC[C@@H]2[C@@H](CO)Nc3ccc(-c4cccc(F)c4)cc3[C@@H]21	-2.2	29.3	/	/	/	/
CCc1cnc(N2[C@@H](C#N)[C@H](c3ccc(C#CC(C)C)cc3)[C@@H]2CO)s1	-30.7	106.9*	111.6*	51.7	-5.3	-2.4
CNC[C@@H]1[C@H](c2ccccc2)[C@H](CO)N1C(=O)Nc1cccc(OC)c1	-3.6	44.1	/	/	/	/
CCC(=O)N1CC[C@@H]2[C@@H](CO)N(C)c3ccc(-c4cccc(F)c4)cc3[C@@H]21	-0.8	27.5	/	/	/	/
Cc1ccc(-c2cnc3c(c2)C(=O)N([C@H](C)CO)C[C@H](C)[C@H](CN(C)Cc2ccccc2F)O3)cc1	12.9	92.5	/	/	/	/
C[C@H](CO)N1C[C@H](C)[C@@H](CN(C)C)OCCCC[C@H](C)Oc2ccc(NC(=O)Nc3ccc(F)cc3)cc2C1=O	2.7	8.3	/	/	/	/
C[C@@H]1CN([C@H](C)CO)C(=O)c2cc(NS(=O)(=O)c3ccc(F)cc3)ccc2O[C@@H](C)CCCCO[C@H]1CN(C)S(=O)(=O)c1ccc(Cl)cc1	-1.3	?	105.1*	113.2*	-1.0	13.0
